# Source: the supplement of paper PMC10849652
# Of roughly 7,900 targets only a part is listed; those with a hit were picked by preference. About 0.6% of all pairs of compound and target were hits. Values without a mark were called inactive.
# Key:
# Test in all cases: log2 fold change, soluble protein after heating vs DMSO (PISA); higher = thermal stabilisation; K562 cells, 10 uM, 30 min; active = over 0.2 and 3.5 SD of the protein, either way, in both replicates (recomputed)
# saracatinib = compound: CN1CCN(CCOc2cc(OC3CCOCC3)c3c(Nc4c(Cl)ccc5c4OCO5)ncnc3c2)CC1 [saracatinib]
# In short: (§1)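 K562 cells at 2×10^6 cells/mL were treated with 10 μM compound for 30 min. Aliquots were heated for 3 min across 48°C-58°C, pooled, and extracted in PBS with 0.5% NP-40 at 4°C; soluble protein was the supernatant after 21,000xg for 90 min. Soluble protein was quantified by TMTpro 16plex LC-MS/MS with channel sums equalised, and reported as log2 fold change in thermal stability against DMSO controls, with values from duplicates.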
# sotrastaurin = compound: CN1CCN(c2nc(C3=C(c4c[nH]c5ccccc45)C(=O)NC3=O)c3ccccc3n2)CC1 [sotrastaurin]
# In short: as §1
# alvocidib = compound: CN1CC[C@H](c2c(O)cc(O)c3c(=O)cc(-c4ccccc4Cl)oc23)[C@H](O)C1 [alvocidib]
# In short: as §1
# Tubastatin A = compound: CN1CCc2c(c3ccccc3n2Cc2ccc(C(=O)NO)cc2)C1 [Tubastatin A]
# In short: as §1
# [1] = compound: CNC(=O)C1=CC=CC=C1NC2=NC(=NC=C2Cl)NC3=C(C=C(C=C3)N4CCOCC4)OC
# In short: as §1
# defactinib = compound: CNC(=O)c1ccc(Nc2ncc(C(F)(F)F)c(NCc3nccnc3N(C)S(C)(=O)=O)n2)cc1 [defactinib]
# In short: as §1
# rucaparib = compound: CNCc1ccc(-c2[nH]c3cc(F)cc4c3c2CCNC4=O)cc1 [rucaparib]
# In short: as §1
# [2] = compound: CNc1nc(-c2ccc3c(N)n[nH]c3c2)cc(N2C[C@@H](C(=O)NC3CCCCC3)CC[C@H]2C)n1
# In short: as §1
# encorafenib = compound: COC(=O)N[C@@H](C)CNc1nccc(-c2cn(C(C)C)nc2-c2cc(Cl)cc(NS(C)(=O)=O)c2F)n1 [encorafenib]
# In short: as §1
# [3] = compound: COC(=O)[C@H](CCSC)NC(=O)C1=C(C=C(C=C1)NC[C@H](CS)N)C2=CC=CC=C2
# In short: as §1
# [4] = compound: COC1=CC=C(C=C1)CN2C=CC3=C2C=C(C=C3)C(=O)NO
# In short: as §1
# filanesib = compound: CON(C)C(=O)N1N=C(c2cc(F)ccc2F)S[C@@]1(CCCN)c1ccccc1 [filanesib]
# In short: as §1
# zotarolimus = compound: CO[C@H]1C[C@@H]2CC[C@@H](C)[C@@](O)(O2)C(=O)C(=O)N2CCCC[C@H]2C(=O)O[C@H]([C@H](C)C[C@@H]2CC[C@H](n3cnnn3)[C@H](OC)C2)CC(=O)[C@H](C)/C=C(\C)[C@@H](O)[C@@H](OC)C(=O)[C@H](C)C[C@H](C)/C=C/C=C/C=C/1C [zotarolimus]
# In short: as §1
# idasanutlin = compound: COc1cc(C(=O)O)ccc1NC(=O)[C@@H]1N[C@@H](CC(C)(C)C)[C@](C#N)(c2ccc(Cl)cc2F)[C@H]1c1cccc(Cl)c1F [idasanutlin]
# In short: as §1
# alisertib = compound: COc1cc(Nc2ncc3c(n2)-c2ccc(Cl)cc2C(c2c(F)cccc2OC)=NC3)ccc1C(=O)O [alisertib]
# In short: as §1
# [5] = compound: COc1cc2nc(-c3cc(F)ccc3O)nc(N[C@@H]3CNC[C@H]3C(C)(C)O)c2cc1OC
# In short: as §1
# gefitinib = compound: COc1cc2ncnc(Nc3ccc(F)c(Cl)c3)c2cc1OCCCN1CCOCC1 [gefitinib]
# In short: as §1
# [6] = compound: COc1cccc2cc(-c3nc([C@H]4CC[C@H](C(=O)O)CC4)n4ncnc(N)c34)[nH]c12
# In short: as §1
# lapatinib = compound: CS(=O)(=O)CCNCc1ccc(-c2ccc3ncnc(Nc4ccc(OCc5cccc(F)c5)c(Cl)c4)c3c2)o1 [lapatinib]
# In short: as §1
# pictilisib = compound: CS(=O)(=O)N1CCN(Cc2cc3nc(-c4cccc5[nH]ncc45)nc(N4CCOCC4)c3s2)CC1 [pictilisib]
# In short: as §1
# Sequence of UniProt Q9H2M9 (Q9H2M9 whole entry, looked up): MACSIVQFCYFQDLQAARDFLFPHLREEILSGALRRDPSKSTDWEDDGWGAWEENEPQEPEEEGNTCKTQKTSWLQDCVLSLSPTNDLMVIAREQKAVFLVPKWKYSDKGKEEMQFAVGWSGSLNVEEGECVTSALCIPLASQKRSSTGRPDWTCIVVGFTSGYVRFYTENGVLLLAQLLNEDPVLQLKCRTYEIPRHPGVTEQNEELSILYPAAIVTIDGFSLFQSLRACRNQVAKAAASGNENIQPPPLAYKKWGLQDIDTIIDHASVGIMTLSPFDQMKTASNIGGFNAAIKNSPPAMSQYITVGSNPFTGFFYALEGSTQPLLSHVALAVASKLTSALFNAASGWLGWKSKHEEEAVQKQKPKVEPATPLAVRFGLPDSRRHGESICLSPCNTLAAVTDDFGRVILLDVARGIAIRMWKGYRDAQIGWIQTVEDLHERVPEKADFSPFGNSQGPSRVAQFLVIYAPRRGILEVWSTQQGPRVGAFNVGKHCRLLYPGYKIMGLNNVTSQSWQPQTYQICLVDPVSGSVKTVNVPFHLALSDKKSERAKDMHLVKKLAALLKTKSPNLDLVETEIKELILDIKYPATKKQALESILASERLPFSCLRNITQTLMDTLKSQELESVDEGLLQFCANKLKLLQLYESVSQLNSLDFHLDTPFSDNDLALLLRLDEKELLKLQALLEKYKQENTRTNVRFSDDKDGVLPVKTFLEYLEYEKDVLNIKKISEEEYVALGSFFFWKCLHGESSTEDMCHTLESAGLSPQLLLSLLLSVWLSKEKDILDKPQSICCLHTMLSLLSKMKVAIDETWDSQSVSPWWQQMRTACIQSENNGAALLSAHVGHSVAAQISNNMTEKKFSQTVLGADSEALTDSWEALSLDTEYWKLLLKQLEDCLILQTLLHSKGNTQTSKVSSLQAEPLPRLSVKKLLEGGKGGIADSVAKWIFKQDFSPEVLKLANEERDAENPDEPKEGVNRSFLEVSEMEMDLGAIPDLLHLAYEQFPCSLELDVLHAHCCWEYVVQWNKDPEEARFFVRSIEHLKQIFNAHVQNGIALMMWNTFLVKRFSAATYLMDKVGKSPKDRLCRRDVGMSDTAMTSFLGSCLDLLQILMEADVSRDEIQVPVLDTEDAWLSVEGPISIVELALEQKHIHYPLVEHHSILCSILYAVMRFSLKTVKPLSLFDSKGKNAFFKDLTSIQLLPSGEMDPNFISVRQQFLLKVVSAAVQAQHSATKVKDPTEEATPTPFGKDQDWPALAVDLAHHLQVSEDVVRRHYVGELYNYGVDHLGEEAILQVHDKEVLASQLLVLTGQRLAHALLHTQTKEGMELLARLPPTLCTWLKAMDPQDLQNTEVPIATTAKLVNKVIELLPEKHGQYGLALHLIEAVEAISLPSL
# Sequence of UniProt Q8TDY2 (Q8TDY2 whole entry, looked up): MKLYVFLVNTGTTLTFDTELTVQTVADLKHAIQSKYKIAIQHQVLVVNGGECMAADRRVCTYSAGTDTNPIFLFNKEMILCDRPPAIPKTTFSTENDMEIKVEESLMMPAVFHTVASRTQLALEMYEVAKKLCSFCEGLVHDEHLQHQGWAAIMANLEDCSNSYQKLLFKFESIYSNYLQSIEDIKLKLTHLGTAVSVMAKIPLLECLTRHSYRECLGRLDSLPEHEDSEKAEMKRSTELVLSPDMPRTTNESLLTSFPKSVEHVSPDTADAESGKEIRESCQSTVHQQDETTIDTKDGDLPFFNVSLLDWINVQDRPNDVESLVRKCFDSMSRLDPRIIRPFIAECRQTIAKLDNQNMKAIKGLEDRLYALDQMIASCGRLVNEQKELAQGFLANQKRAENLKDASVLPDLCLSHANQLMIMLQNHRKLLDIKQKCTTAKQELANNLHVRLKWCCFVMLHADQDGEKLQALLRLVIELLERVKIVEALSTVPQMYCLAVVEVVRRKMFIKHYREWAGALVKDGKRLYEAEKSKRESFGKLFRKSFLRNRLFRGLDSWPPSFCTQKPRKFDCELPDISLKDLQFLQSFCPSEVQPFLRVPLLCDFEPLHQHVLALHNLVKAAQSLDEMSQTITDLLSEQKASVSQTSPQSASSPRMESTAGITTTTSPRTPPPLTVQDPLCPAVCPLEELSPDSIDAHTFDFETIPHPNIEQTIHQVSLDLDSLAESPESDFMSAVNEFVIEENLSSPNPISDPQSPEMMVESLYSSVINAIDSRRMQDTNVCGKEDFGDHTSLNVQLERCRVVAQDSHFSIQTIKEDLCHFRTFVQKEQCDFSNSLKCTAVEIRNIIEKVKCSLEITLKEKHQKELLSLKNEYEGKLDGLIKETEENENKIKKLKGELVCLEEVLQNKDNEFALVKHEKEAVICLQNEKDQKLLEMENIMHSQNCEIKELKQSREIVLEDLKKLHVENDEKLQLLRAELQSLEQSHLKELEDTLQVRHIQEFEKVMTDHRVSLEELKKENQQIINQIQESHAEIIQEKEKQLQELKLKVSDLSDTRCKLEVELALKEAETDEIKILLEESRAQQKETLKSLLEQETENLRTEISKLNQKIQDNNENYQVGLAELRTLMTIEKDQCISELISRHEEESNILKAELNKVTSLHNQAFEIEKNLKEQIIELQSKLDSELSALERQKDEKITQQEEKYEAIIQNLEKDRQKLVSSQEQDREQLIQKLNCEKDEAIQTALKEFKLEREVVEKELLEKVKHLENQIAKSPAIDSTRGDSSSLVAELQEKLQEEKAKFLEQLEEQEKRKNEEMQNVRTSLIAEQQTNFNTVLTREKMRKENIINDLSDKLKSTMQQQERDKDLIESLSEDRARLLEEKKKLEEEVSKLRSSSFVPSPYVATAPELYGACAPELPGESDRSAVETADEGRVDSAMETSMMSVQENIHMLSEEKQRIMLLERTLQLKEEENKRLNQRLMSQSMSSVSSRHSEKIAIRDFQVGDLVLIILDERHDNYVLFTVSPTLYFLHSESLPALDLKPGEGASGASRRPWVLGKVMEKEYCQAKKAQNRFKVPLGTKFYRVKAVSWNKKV
# Sequence of UniProt O75116 (O75116 whole entry, looked up): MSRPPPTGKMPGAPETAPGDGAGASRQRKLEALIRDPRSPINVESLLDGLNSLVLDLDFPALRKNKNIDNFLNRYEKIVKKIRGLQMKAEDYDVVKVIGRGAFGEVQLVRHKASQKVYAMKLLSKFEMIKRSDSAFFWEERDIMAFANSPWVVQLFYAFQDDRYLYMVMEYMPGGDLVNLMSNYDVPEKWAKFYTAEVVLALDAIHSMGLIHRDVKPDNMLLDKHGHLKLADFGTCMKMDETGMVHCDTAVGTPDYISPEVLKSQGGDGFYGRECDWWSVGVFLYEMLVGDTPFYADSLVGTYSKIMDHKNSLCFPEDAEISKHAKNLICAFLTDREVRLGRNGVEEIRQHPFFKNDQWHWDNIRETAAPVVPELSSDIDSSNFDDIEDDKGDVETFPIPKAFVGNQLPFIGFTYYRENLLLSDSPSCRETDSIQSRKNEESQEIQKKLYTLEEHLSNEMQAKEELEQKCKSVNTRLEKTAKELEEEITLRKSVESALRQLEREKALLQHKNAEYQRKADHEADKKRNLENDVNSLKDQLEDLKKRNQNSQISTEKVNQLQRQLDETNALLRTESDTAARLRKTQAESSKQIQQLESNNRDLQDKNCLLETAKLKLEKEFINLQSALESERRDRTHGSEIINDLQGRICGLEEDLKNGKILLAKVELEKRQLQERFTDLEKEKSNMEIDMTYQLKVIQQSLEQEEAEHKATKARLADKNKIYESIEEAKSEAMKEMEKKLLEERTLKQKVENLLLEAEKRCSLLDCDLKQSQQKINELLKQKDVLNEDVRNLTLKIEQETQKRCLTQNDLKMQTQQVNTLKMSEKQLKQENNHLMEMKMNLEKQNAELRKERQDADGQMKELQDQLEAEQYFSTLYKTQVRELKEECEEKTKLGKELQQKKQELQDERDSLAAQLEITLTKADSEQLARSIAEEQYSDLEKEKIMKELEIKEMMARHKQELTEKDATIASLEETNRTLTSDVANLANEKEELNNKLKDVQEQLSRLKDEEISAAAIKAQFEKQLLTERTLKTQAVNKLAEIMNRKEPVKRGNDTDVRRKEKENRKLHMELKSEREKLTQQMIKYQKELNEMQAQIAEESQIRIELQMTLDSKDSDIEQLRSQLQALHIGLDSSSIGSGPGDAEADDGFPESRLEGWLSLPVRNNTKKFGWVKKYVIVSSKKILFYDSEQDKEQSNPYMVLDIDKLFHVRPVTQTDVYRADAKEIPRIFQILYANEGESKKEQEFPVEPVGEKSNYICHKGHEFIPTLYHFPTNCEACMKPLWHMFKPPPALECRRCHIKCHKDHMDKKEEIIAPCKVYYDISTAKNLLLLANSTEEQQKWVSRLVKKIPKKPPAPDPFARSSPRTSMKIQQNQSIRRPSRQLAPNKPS
# Sequence of UniProt Q9NR46 (Q9NR46 whole entry, looked up): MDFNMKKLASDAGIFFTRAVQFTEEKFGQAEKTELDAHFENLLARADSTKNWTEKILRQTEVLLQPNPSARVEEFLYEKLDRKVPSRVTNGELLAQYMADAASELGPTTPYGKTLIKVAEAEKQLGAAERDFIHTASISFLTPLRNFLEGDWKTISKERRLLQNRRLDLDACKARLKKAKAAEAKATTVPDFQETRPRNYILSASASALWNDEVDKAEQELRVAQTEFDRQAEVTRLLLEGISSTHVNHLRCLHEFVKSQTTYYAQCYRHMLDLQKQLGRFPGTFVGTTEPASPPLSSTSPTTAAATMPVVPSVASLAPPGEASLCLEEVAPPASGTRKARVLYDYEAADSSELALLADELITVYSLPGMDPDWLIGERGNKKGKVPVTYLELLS
# Sequence of UniProt P63208 (P63208 whole entry, looked up): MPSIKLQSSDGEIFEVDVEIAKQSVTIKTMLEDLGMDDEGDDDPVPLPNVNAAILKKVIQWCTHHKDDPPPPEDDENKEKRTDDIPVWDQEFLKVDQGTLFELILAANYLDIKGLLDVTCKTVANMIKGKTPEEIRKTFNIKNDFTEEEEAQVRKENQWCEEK
# Sequence of UniProt Q8N0T1 (Q8N0T1 whole entry, looked up): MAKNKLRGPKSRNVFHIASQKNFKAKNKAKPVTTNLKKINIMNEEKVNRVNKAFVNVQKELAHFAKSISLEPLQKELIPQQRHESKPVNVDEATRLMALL
Target,log2 fold change (saracatinib),log2 fold change (sotrastaurin),log2 fold change (alvocidib),log2 fold change (Tubastatin A),log2 fold change [1],log2 fold change (defactinib),log2 fold change (rucaparib),log2 fold change [2],log2 fold change (encorafenib),log2 fold change [3],log2 fold change [4],log2 fold change (filanesib),log2 fold change (zotarolimus),log2 fold change (idasanutlin),log2 fold change (alisertib),log2 fold change [5],log2 fold change (gefitinib),log2 fold change [6],log2 fold change (lapatinib),log2 fold change (pictilisib)
SDHC (UniProt Q99643),0.074,-0.201,-0.006,-0.134,0.04,-0.062,-0.012,-0.159,0.029,0.159,0.088,0.088,0.094,-0.238,0.023,-0.107,0.042,0.04,-0.081,-0.006
ROCK2 (UniProt O75116),0.02,-0.096,-0.01,-0.001,-0.062,-0.097,-0.027,0.212,0.042,-0.003,-0.009,-0.006,0.023,0,0.072,0.135,0.045,-0.038,-0.029,0.071
RBIS (UniProt Q8N0T1),0.054,-0.002,0.059,0.037,-0.026,0.058,-0.048,-0.037,0.022,0.03,-0.069,0.077,-0.075,0.061,-0.053,-0.018,-0.056,-0.012,0.012,-0.04
RPL38 (UniProt P63173),-0.018,0.01,0.088,0.014,0.027,0.126,0.093,0.044,0.003,0.037,-0.109,0,-0.007,0.055,-0.064,0.061,-0.074,-0.171,0.05,-0.053
RTN4IP1 (UniProt Q8WWV3),-0.264,0.43,-0.27,0.611 (active),-0.066,-0.157,-0.178,-0.069,0.02,0.007,0.206,-0.081,0.097,1.17 (active),-0.22,-0.013,0.125,0.256,0.003,-0.003
RRAGB (UniProt Q5VZM2),0.076,0.028,-0.029,-0.03,-0.01,-0.075,-0.009,-0.009,0.06,0.084,-0.018,-0.059,-0.086,-0.026,-0.054,-0.078,-0.003,0.053,0.042,0.052
SKP1 (UniProt P63208),0.157,-0.023,-0.032,0.002,0.165,0.066,-0.051,0.028,-0.005,0.072,0.209,-0.095,0.09,0.027,-0.005,-0.099,0.001,-0.008,0.01,-0.121
RBM17 (UniProt Q96I25),0.005,-0.039,-0.018,0.065,-0.03,-0.174,0.055,-0.025,0.05,-0.044,0.026,0.038,0.064,0.121,-0.055,-0.031,0.003,0.019,0,-0.276
RNASEH2A (UniProt O75792),-0.071,0.029,-0.107,0.033,0.029,0.117,0.018,0.033,-0.003,0.096,0.029,-0.005,0.034,-0.007,-0.016,0.049,-0.013,0.031,-0.029,0.234
RPS5 (UniProt P46782),-0.038,0.018,0.167,0.084,0.065,0.121,0.096,0.103,0.054,-0.026,0.004,0.089,0.011,0.094,-0.11,-0.056,-0.052,-0.126,0.081,-0.099
SH3GLB2 (UniProt Q9NR46),-0.059,-0.08,-0.13,0.024,-0.048,-0.148,0.042,-0.02,0.029,-0.086,0.016,0.085,0.052,0.061,-0.011,-0.034,-0.004,-0.018,-0.04,0.025
RB1CC1 (UniProt Q8TDY2),-0.065,-0.108,-0.025,0.117,-0.051,-0.042,0.09,0.049,-0.104,-0.025,0.435 (active),-0.079,0.014,-0.002,-0.112,0.182,-0.042,-0.049,0.181,0.083
RBM25 (UniProt P49756),-0.025,-0.109,-0.133,0.058,-0.164,-0.24 (active),0.03,-0.091,-0.094,0.014,0.285 (active),0.112,0.022,0.022,-0.044,-0.035,0.001,0.043,-0.024,0.052
RAB3GAP2 (UniProt Q9H2M9),-0.111,-0.195,-0.013,0.058,0.017,-0.064,0.205,0.039,0.189,-0.089,0,0.049,0.101,0.01,-0.056,0.009,0.017,-0.103,0.038,-0.027
SAFB2 (UniProt Q14151),-0.055,-0.028,0.149,-0.048,-0.022,0.144,0.1,-0.067,0.029,-0.005,-0.044,0.409 (active),0.017,0.085,-0.045,-0.046,0,-0.037,0.048,-0.032
RIOK2 (UniProt Q9BVS4),-0.073,0.033,0.169,0.067,0.195,0.138,0.014,0.069,0.05,-0.009,-0.039,0.064,-0.017,0.01,-0.025,0.074,-0.101,-0.057,0.08,0.049
